Measurements reported in ChEMBL document CHEMBL1157539, “Thousands of chemical starting points for antimalarial lead identification” (Nature, 2010).

Tests used:
Format in all cases: functional
[1] = tested on: Plasmodium falciparum; experiment: GSK_TCMDC: Inhibition of Plasmodium falciparum 3D7 in whole red blood cells, using parasite LDH activity as an index of growth. Test compounds present at 2uM
[2] = tested on: Plasmodium falciparum; experiment: GSK_TCMDC: Inhibition of Plasmodium falciparum Dd2 in whole red blood cells, using parasite LDH activity as an index of growth. Test compounds present at 2uM
[3] = tested on: HepG2; experiment: GSK_TCMDC: Percent inhibition of human HepG2 cell line. Test compounds present at 10uM.

SMILES	Inhibition [1] [%]	Inhibition [2] [%]	Inhibition [3] [%]
CCc1cn2c3c(cc(C(=O)N[C@@H](Cc4ccccc4)[C@H](O)CNC4CCOCC4)cc13)N(CC(F)(F)F)S(=O)(=O)CC2.O=CO	98	98	4
CCCCNCc1ccc(OCc2cccc(COc3ccc(CNCCCC)cc3)c2)cc1.Cl	100	35	98
O=C(NCc1cccc(F)c1)Nc1cccc(-c2ccc(-c3nc4cc(F)ccc4[nH]3)cc2)c1	84	0	46
COc1cccc(CCc2nc3c(N4CCC(Cc5ccccc5)CC4)cccc3n2CC2CNCCO2)c1.O=C(O)C(F)(F)F (centres undefined)	94	96	4
Cc1cc(N2CCCC2)nc(Nc2ccc(NC(=O)c3ccccc3)cc2)n1	100	65	26
COc1cc(CCNC(=N)/C=C/c2ccc(Cl)cc2)ccc1Cl.Cl	100	16	68
O=C(O)C(F)(F)F.O=C1COC2(CN1C1CCN(Cc3ccc(O)cc3Cl)C1)c1ccccc1-c1ccccc12 (centres undefined)	82	70	10
Cc1cc(C(=O)NCc2ccc(-c3c(C)noc3C)cc2)n(-c2ccccc2)n1	92	90	4
N#Cc1ccc(C(=O)Nc2ccc(Cl)c(N3CCN(CCc4ccccc4)CC3)c2)cc1.O=C(O)C(F)(F)F	90	35	5
Nc1nc(N)c2cc(C#Cc3ccc(-c4ccccc4)cc3)ccc2n1	94	3	20
NS(=O)(=O)c1cccc(-c2ccc3nccc(-c4cccc(S(N)(=O)=O)c4)c3c2)c1	98	99	40
CN1CCN(c2ccc(CNc3ccc4ncc(-c5cccc(OC(F)(F)F)c5)n4n3)cc2)CC1	89	78	25
Cn1c(N)c(C(=O)CSc2ncc(-c3ccc(F)cc3)n2Cc2ccccc2)c(=O)n(C)c1=O	88	66	11
COc1ccc(CNCCc2cccs2)cc1-c1ccc(S(=O)(=O)NCCN2CCCC2)cc1.O=C(O)C(F)(F)F	99	30	30
Clc1ccc(OCc2ccccc2)c(-c2nc(-c3nc4ccc(Cl)cc4[nH]3)cs2)c1	99	60	0
CCn1cc2c3c(cc(C(=O)N[C@@H](Cc4ccccc4)[C@H](O)CNCc4cccc(OC)c4)cc31)N(C)S(=O)(=O)CC2	99	97	0
CCC(CC)NCc1c(O)ccc2c(CNC(CC)CC)c(O)ccc12.Cl	100	94	4
CC(C)COc1ccc(Cl)cc1Cc1ccc(-c2nc3cnc4ccccc4c3[nH]2)o1	87	26	21
c1csc(-c2nc(N3CCCC3)ncc2-c2ccsc2)n1	89	75	1
O=C(Nc1ccc(Cn2ncc(N3CCCNCC3)c(Cl)c2=O)cc1)Nc1ccc(-c2ccccc2)cc1	93	41	12
c1ccc(C2=NN=C(c3ccccn3)C3C4CC(C23)C2C3CC(c5ccccc53)C42)nc1 (centres undefined)	98	77	39
CN(c1ccc(NC(=O)Nc2cc(C(F)(F)F)ccc2F)cc1)c1ccnc(NCCN2CCOCC2)n1.O=C(O)C(F)(F)F	97	73	67
COc1cc(NC(=O)c2sc(-c3ccc(Cl)cc3)cc2NC(=O)c2cccnc2)ccc1OCCN1CCCC1	94	77	38
Cc1c(F)cc(C(=O)NC2CC2)cc1-c1ccc2c(cnn2S(=O)(=O)c2ccc(C#N)cc2)c1	97	92	17
COc1cc2nc(NCCn3nc(C)cc3C)nc(NCCc3ccccc3)c2cc1OC	100	100	28
Cc1ccc2c(c1)nc(N)n2C[C@H](O)c1ccccc1	100	74	0
O=C(/C=C/c1ccc(I)cc1)NCCCCCN1CCC(c2c[nH]c3ccc(O)cc23)CC1	97	1	14
O=C(Cc1ccccc1)NC(CCN1CCC(NC(=O)c2ccc(Cl)cc2)CC1)c1ccc(Cl)c(Cl)c1 (centres undefined)	85	23	17
